# Most compounds without a hit are left out; they make up all but 4.5% or so of the library.
# Mdm2-MdmX inh – inhibitors of human Mdm2-MdmX association, primary screen, cell-based, luminescence, split luciferase, SaOS-2, uHTS; SaOS-2 split-luciferase Mdm2/MdmX complementation; inhibition, % at 8 µM; 3% of 330,000 active; AID 485346, 2010;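 active = inhibition of at least 50% at 8 µM in the primary screen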
# Target sequence (O15151 whole entry, looked up): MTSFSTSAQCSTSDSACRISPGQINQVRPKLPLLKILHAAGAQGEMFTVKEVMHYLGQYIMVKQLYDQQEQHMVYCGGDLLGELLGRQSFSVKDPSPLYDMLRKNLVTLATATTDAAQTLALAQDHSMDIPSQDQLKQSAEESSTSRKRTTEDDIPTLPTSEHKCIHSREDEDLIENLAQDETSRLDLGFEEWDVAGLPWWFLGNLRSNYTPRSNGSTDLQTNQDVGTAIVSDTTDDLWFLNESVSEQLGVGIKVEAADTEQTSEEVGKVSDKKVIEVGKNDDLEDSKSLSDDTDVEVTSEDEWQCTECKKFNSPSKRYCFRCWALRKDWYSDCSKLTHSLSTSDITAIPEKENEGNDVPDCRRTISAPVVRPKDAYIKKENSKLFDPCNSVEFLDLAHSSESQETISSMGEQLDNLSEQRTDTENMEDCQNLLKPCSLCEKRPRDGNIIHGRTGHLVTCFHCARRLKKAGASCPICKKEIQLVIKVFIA
# Target sequence (Q00987 whole entry, looked up): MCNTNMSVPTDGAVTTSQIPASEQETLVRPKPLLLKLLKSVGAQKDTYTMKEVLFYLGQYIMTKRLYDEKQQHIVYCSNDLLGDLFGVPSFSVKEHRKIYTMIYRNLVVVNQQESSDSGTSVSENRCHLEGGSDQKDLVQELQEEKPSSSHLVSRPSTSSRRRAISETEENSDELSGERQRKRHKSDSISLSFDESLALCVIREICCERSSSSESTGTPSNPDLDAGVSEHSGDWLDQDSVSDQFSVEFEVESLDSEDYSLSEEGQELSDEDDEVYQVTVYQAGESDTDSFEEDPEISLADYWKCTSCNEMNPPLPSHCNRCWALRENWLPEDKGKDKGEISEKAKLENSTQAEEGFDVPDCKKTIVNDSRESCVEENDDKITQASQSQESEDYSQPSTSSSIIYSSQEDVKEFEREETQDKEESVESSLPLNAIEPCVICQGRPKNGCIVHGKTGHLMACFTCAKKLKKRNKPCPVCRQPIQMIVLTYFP
# 697 NFkB inh – inhibitors of PMA/ionomycin-induced NF-kB reporter, 697 cells, primary screen, B-cell NF-kB inhibitor project, cell-based, luminescence, uHTS | 697 B-cell NF-kB luciferase reporter, 16 h | inhibition, % at 4 µM | 0.33% of 330,000 active | AID 435022, 2010; in the data active = inhibition above about 35%
# Gli-Sufu block – Gli-Sufu pathway antagonists, primary screen, luciferase luminescence, Sufu-KO-LIGHT cells, uHTS. Sufu-KO-LIGHT fibroblasts, Gli luciferase reporter luminescence. inhibition, % at 5 µM. 0.74% of 340,000 active;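 active = inhibition above about 55%, limit read from the data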;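 note: 0% = DMSO-treated cells and 100% = wells with medium but no cells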
# Jurkat NFkB inh – inhibitors of induced NF-kB luciferase reporter, primary screen, TCR NF-kB activation inhibitor project, cell-based, luminescence, uHTS. inhibition, % at 4 µM. AID 435003, 2010. 0.53% of 330,000 active. Jurkat, PMA/ionomycin-induced NF-kB luciferase reporter; in the data active = inhibition above about 50%
# Beta apoptosis – inhibitors of cytokine-induced beta cell apoptosis, primary screen, luminescence; AID 435005, 2010; protection from apoptosis, % (concentration not given with the values); 0.8% of 300,000 active; INS-1E cytokine-induced death, ATP luminescence, 48 h; percent of positive-control rescue, neutral wells zero;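 active = Every replicate reaches about 75%, or at least half do and their mean reaches it too, limit read from the data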;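 note: 0% = cytokine-treated negative control wells and 100% = positive control rescue; higher means more ATP so stronger rescue from cytokine killing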
# CSC inhib – cancer stem cell viability inhibitors, primary screen, luminescence; cancer stem cell-like cells viability; inhibition, % at 7.5 µM; 1.1% of 300,000 active; AID 2717, 2010; in the data active = inhibition above about 75%; tested in HMLE shEcad cells
# Mdm2-MdmX conf – Mdm2-MdmX complex disruptors, retested hits, confirmation, luminescence, single concentration. shares compounds with Mdm2-MdmX inh. Mdm2-MdmX binding, luminescent assay. inhibition, % at 8 µM. 55% of 10,000 active. AID 489028, 2010; in the data active = inhibition above about 40%
# Full FLuc ctr – full-length luciferase signal inhibition, confirmation, counter-screen for Mdm2/MdmX interaction inhibitor project, cell-based, single concentration, SaOS-2. shares compounds with Mdm2-MdmX inh. SaOS-2 full-length luciferase counterscreen, luminescence. inhibition, % at 8 µM. 77% of 6,200 active. AID 504607, 2011;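 active = mean inhibition at 8 µM reaching about 37%, which flags the compound as non-specific, limit read from the data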;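 note: p53-null SaOS-2 cells with luciferase driven by a doxycycline-inducible promoter; compound on cells about two nights before reading with doxycycline added after day one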
# The depositor's hits bear a star; · = not tested or not shown.
SMILES,Mdm2-MdmX inh,697 NFkB inh,Gli-Sufu block,Jurkat NFkB inh,Beta apoptosis,CSC inhib,Mdm2-MdmX conf,others
O=C(N/N=C/c1sc2ccccc2c1O)c1ccccc1,67.7*,-23.7,15.8,6.6,102.9*,35.2,67.3*,Full FLuc ctr=41.2*
O=[N+]([O-])c1ccc(S(=O)(=O)CC(CN2CCOCC2)N2CCOCC2)cc1 (stereo not drawn),27.8,5.7,1.9,10.6,-13.8,-4.0,·,
O=C(c1ccccc1)c1nc[nH]c1C(=O)Nc1ccccc1,50.2*,-6.0,2.6,-4.4,13.4,18.3,29.8,Full FLuc ctr=64.8*
CC(C)CC1NC(=S)N(Cc2ccccc2)C1=O (stereo not drawn),87.2*,-16.1,0.9,5.0,6.4,21.6,82.0*,Full FLuc ctr=53.4*
COc1cc(/C=N/Nc2nc3ccccc3s2)cc([N+](=O)[O-])c1O,-4.9,-36.9,-7.3,-17.1,-0.9,-0.8,·,
O=C1C(=O)N(Cc2ccncc2)C(c2ccccc2F)/C1=C(\O)c1ccc2c(c1)OCCO2 (stereo not drawn),5.9,6.5,-48.2,0.7,-4.9,-8.6,·,
COCCNC(=O)c1c[nH]c2ccc(S(=O)(=O)N(C)c3ccc(C)c(C)c3)cc2c1=O,1.2,-7.5,-5.9,41.2,-4.6,13.4,·,
CCN(C(=O)COC(=O)/C=C/c1ccco1)C1CCCCC1,2.0,3.1,-5.5,0.4,-4.5,-8.2,·,
COC(=O)c1ccccc1NC(=O)CN(c1c(C)cccc1C)S(C)(=O)=O,4.3,2.2,6.1,5.6,-2.4,-2.7,·,
COc1ccc(NC2=C(C)C(=O)CC2)cc1,59.5*,25.3,29.2,-11.1,-8.9,5.8,39.4,Full FLuc ctr=90.4*
CNC[C@H](CC1CCCCC1)NC[C@H](CO)NCC1(c2ccccc2)CC1,85.8*,8.8,10.0,2.6,6.2,17.0,57.8*,Full FLuc ctr=44.6*
Cc1cccc2sc(N(CCCN(C)C)C(=O)CCc3ccccc3)nc12,59.8*,-18.1,6.4,-0.8,7.2,-14.3,23.3,
O=C(CSc1nc2ccccc2c(=O)n1-c1ccccc1)N1CCCc2ccccc21,6.0,0.1,4.0,-3.0,-0.7,-0.7,·,
Cc1cccc(N=c2oc3cc(O)ccc3cc2C(N)=O)c1,50.4*,-93.4,-27.6,-2.3,-0.6,8.2,-36.6,
COc1ccccc1Nc1c2ccccc2nc2ccccc12,53.5*,-86.8,38.1,22.2,33.3,22.2,48.2*,Full FLuc ctr=69.4*
COc1ccc(CCNC(=O)C(=O)NCC2CCCN2S(=O)(=O)c2ccccc2)cc1OC (stereo not drawn),51.8*,4.6,-3.0,10.0,-4.0,10.2,26.4,
Cc1ccc(C)c(S(=O)(=O)N2CCN(Cc3ccc(O)c4ncccc34)CC2)c1,78.1*,-42.2,73.5*,15.9,87.2*,4.9,71.2*,Full FLuc ctr=36.5*
CC(C)c1ccccc1NC(=O)COC(=O)c1cccnc1,-5.3,11.1,-14.3,-15.9,-0.5,-13.3,·,
CCCSc1nsc(NC(=O)CC)n1,-73.4,-86.1,-74.1,-44.2,·,-8.6,·,
COCCCNc1nc(N)c([N+](=O)[O-])c(NCc2ccccc2)n1,25.9,5.0,4.2,-2.5,-7.4,-5.8,·,
CCC(CC)c1nc(C(N)=O)c2[nH]c(=O)n(-c3ccc(OC)c(OC)c3)c2n1,3.5,-15.7,-1.9,-19.9,3.4,1.7,·,
CC(OC(=O)C1CCN(c2ccc(C(F)(F)F)cn2)CC1)C(=O)Nc1cccc([N+](=O)[O-])c1 (stereo not drawn),1.5,-4.3,-9.2,8.4,0.6,·,·,
CCC1CCCCN1CCCNC(=O)c1cn(CC)c2ccc(S(=O)(=O)N3CCc4ccccc4C3)cc2c1=O (stereo not drawn),90.4*,5.0,32.8,12.9,-3.6,6.6,50.1*,Full FLuc ctr=55.2*
CCCc1cc(-c2[nH]ncc2-c2ccc(C(=O)OCC)o2)c(O)cc1O,56.2*,-7.6,2.4,-0.3,23.0,51.5,18.5,
Cn1c(=O)[nH]c(=O)c2c1nc(SCC(N)=O)n2Cc1cccc(Br)c1,63.5*,33.1,26.4,-0.5,-7.9,7.0,32.5,
SMILES,Mdm2-MdmX inh,697 NFkB inh,Gli-Sufu block,Jurkat NFkB inh,Beta apoptosis,CSC inhib,Mdm2-MdmX conf,others
Cc1ccc2c(c1)c1c3n2CCN(C(=O)CCl)C3CCC1 (stereo not drawn),50.7*,10.6,9.1,-1.6,-2.2,-1.4,18.1,Full FLuc ctr=91.7*
O=C(C1CCC(C(=O)N2CCc3ccccc32)CC1)N1CCc2ccccc21 (stereo not drawn),5.3,-19.1,0.5,-10.5,·,10.0,·,
O=C(CCN1C(=O)c2ccccc2C1=O)NCc1ccc(Cl)cc1,-22.5,-7.4,3.8,-0.8,·,6.0,·,
Cc1ccc2cc3cc(C(=O)NCc4ccc5c(c4)OCO5)oc3nc2c1,68.4*,-4.2,-13.7,5.4,·,·,28.5,
O=C(Nc1ccccc1)Nc1nnc(CSCc2ccccc2Cl)s1,84.7*,-3.3,-6.9,-0.9,-2.2,·,47.4*,Full FLuc ctr=66.5*
COCCn1c(N)c(N(Cc2ccccc2)C(=O)c2oc3ccccc3c2C)c(=O)[nH]c1=O,1.6,8.8,·,12.3,-2.2,-3.2,·,
COc1ccc(C(=O)O/N=C2\C(=O)N(C)c3ccccc32)cc1,-3.6,-8.8,5.0,-5.0,-20.6,-2.6,·,
COc1ccc(-c2csc(Nc3ccc(C)cn3)n2)cc1OC,-15.1,-7.7,-27.8,-14.6,3.2,0.4,·,
COc1cc(C2c3cc4c(cc3OC(NCCc3ccccc3)C2C)OCO4)cc(OC)c1OC (stereo not drawn),·,·,43.0,·,·,·,·,
CCCCNc1c(-c2ccc(OC)c(SC3CCCCC3)c2)nc2ccc(C)cn12,97.5*,-7.9,46.0,0.0,·,·,45.6*,Full FLuc ctr=28.6
FC(F)Sc1ccc(NC(=S)NC(c2ccccc2)c2ccccc2)cc1,100.3*,-17.6,-4.2,-3.1,36.8,9.2,74.2*,Full FLuc ctr=38.1*
C[C@H]1COC(=O)[C@H](NC(=O)OCC2c3ccccc3-c3ccccc32)C/C=C\C[C@H](CC(=O)N(CCO)Cc2ccccc2)C(=O)N1,9.3,-2.7,38.5,-6.9,31.2,-14.6,·,
COc1ccc(Nc2nc(Nc3ccc(OC)cc3OC)nc(N3CCN(C)CC3)n2)c(OC)c1,50.8*,10.0,6.4,9.9,-6.5,3.1,20.9,
CC(C)(C)c1ccc(C(=O)Nc2ccc(NC(=O)c3ccco3)cc2)cc1,50.9*,-2.7,1.3,8.4,·,·,15.7,

# Screening results deposited in PubChem BioAssay by several laboratories.
